Structures are written as SMILES. For some assays here: Measured potencies and affinities stand elsewhere.

The values below come from ChEMBL document CHEMBL3988442, “University of Dundee, Small-Polar-MMV Screening Library” (2021).

Common to all, as to design: scale not given: direction of the effect not stated beside the values
Experiment [1] addresses Protein translocase subunit SecA (Escherichia coli (strain K12)) (UniProt P10408). In words: Assay to Identify E. coli SecA ATPase Inhibitors. It counts as functional. As to conditions: 30 µM.
The target in experiment [2] is T1, Ubiquitin-activating enzyme e1, putative (Leishmania donovani (strain BPK282A1)) (UniProt E9BSI1).
T1 sequence (whole entry): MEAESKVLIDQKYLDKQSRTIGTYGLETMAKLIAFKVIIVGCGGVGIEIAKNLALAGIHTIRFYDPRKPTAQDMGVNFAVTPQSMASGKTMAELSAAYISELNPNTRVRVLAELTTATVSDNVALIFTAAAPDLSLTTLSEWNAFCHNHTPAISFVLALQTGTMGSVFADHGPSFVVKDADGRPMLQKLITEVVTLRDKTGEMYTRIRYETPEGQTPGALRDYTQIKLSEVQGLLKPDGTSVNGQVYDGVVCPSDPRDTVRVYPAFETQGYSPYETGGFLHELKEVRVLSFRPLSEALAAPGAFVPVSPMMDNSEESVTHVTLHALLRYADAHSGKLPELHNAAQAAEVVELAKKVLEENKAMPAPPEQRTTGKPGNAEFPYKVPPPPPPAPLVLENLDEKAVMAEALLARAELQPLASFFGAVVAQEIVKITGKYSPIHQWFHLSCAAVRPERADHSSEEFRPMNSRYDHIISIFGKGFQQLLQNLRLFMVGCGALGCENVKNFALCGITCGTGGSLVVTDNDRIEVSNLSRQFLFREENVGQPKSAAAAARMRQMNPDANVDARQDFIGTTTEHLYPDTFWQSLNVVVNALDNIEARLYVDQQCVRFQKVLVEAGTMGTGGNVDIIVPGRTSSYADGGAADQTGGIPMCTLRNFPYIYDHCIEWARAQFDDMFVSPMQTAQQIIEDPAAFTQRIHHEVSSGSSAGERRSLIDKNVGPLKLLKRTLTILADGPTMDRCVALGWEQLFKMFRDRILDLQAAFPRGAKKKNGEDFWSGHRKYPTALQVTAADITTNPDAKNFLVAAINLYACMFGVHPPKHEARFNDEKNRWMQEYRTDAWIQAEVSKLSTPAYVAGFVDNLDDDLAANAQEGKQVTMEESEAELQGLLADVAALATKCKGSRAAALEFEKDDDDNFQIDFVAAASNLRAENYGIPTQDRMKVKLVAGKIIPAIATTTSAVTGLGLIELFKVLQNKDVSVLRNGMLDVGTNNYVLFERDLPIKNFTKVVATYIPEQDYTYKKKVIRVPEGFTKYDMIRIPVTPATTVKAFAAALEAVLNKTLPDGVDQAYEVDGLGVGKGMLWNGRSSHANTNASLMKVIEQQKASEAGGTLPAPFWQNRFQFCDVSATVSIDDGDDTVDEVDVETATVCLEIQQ
Nature of the experiment: Leishmania donovani Ubiquitin Activating Enzyme (LdE1). The following applies: 30 µM. The experiment is classed as functional.

Experiment [3] deals with AMP-activated protein kinase, AMPK (Homo sapiens) (UniProt P54646+O43741+P54619+Q9UGJ0+Q9Y478+Q13131+Q9UGI9). Nature of the experiment: AMP-dependent Kinase enzyme assay. An in vitro enzyme assay that detects ADP turnover that is directly proportional to AMPK activity. This uses naive AMPK that is activated during the assay with MK-8722. It counts as functional. The following applies: 30 µM.

The target of experiment [4] is Sialic acid-binding Ig-like lectin 9 (Homo sapiens) (UniProt Q9Y336). Nature of the experiment: Hs-Siglec9 ALPHAscreen SOP 20170721. The following applies: 10 µM. On the technique in general: Alpha assays give light when donor and acceptor beads are brought close together.
The test system of another experiment is Trypanosoma cruzi. In words: Trypanosoma cruzi phosphomannomutase and mannose-1-phosphate guanylyltransferase assay. The experiment is classed as functional. The following applies: 10 µM.
The target in experiment [5] is T2, Arginase-2, mitochondrial (Homo sapiens) (UniProt P78540).
T2 sequence (whole entry): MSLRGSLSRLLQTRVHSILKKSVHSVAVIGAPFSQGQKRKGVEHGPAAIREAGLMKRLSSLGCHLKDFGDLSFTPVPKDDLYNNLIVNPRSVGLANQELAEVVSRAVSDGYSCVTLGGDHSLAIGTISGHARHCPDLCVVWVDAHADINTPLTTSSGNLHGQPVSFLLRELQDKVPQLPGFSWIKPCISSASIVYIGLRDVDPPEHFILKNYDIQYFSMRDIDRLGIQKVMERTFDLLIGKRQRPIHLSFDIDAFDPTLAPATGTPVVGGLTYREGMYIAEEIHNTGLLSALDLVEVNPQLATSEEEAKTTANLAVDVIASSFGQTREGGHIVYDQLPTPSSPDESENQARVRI
Nature of the experiment: in vitro enzyme assay to detect the production of urea directly proportional to the activity of Arginase II. Further: in the data most compounds retested in dose-response had high values. The experiment is classed as functional. As to conditions: 33.3 µM.

Experiment [6] has as its target T3, Proteasome subunit beta (Trypanosoma cruzi) (UniProt O96673).
T3 sequence (whole entry): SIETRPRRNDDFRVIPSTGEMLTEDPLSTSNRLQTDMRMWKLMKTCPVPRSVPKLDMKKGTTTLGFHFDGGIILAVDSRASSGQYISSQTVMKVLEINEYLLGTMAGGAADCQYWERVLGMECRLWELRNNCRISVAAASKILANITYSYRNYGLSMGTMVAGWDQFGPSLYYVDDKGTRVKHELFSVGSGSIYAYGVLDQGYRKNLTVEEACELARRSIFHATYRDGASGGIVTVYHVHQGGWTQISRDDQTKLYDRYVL
In words: Trypanosoma cruzi proteasome chymotrypsin-like activity (TcProtChymo) assay. Further: in the data most compounds retested in dose-response had high values. The experiment is classed as functional. As to conditions: 9.37 µM.

The species entered for another experiment is Homo sapiens. Nature of the experiment: To identify inhibition of the IFN signalling (Jak-Stat) pathway via expression of an eGFP reporter gene under the control of an IFN-stimulated response element (ISRE) containing MxA promoter. As to conditions: 30 µM. It counts as functional.
Experiment [7] concerns the target T4, Tyrosyl-tRNA synthetase, putative (Trypanosoma cruzi (strain CL Brener)) (UniProt Q4DSP6).
T4 sequence (whole entry): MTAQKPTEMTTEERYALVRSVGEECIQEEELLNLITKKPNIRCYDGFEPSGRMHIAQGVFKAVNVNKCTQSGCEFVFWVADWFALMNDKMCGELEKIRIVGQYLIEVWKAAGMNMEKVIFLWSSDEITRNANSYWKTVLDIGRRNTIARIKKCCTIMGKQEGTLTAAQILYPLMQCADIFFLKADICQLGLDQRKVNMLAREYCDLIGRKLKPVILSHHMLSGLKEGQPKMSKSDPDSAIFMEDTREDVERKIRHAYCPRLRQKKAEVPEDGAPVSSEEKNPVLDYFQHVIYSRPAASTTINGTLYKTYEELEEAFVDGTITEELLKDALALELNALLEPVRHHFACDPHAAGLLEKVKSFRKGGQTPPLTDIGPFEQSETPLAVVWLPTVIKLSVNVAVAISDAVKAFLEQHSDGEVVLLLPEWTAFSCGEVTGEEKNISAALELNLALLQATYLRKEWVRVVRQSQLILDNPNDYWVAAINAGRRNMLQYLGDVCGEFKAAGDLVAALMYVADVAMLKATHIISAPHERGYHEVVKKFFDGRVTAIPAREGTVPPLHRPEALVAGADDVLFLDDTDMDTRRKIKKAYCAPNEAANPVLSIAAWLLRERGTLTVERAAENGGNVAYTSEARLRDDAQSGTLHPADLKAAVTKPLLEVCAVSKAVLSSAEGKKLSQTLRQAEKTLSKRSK
Nature of the experiment: Trypanosoma cruzi tyrosyl tRNA synthetase (TcYRS) _High Tyrosine SOP. Further: in the data most compounds retested in dose-response had high values. The experiment is classed as functional. As to conditions: 30 µM.

The target in experiment [8] is T4, Tyrosyl-tRNA synthetase, putative (Trypanosoma cruzi (strain CL Brener)). Nature of the experiment: Trypanosoma cruzi tyrosyl tRNA synthetase (TcYRS) SOP. It counts as functional. As to conditions: 30 µM.
For experiment [9], the target named is Chromo domain-containing protein 1 (Saccharomyces cerevisiae (strain ATCC 204508 / S288c) (Baker's yeast)) (UniProt P32657). In words: ScCHD-1 Enzyme Inhibition Assay. Further: in the data most compounds retested in dose-response had high values. The following applies: 30 µM. The experiment is classed as functional.
Sequence of Chromo domain-containing protein 1 (Saccharomyces cerevisiae (strain ATCC 204508 / S288c) (Baker's yeast)) (P32657 whole entry, the tested form may be a part): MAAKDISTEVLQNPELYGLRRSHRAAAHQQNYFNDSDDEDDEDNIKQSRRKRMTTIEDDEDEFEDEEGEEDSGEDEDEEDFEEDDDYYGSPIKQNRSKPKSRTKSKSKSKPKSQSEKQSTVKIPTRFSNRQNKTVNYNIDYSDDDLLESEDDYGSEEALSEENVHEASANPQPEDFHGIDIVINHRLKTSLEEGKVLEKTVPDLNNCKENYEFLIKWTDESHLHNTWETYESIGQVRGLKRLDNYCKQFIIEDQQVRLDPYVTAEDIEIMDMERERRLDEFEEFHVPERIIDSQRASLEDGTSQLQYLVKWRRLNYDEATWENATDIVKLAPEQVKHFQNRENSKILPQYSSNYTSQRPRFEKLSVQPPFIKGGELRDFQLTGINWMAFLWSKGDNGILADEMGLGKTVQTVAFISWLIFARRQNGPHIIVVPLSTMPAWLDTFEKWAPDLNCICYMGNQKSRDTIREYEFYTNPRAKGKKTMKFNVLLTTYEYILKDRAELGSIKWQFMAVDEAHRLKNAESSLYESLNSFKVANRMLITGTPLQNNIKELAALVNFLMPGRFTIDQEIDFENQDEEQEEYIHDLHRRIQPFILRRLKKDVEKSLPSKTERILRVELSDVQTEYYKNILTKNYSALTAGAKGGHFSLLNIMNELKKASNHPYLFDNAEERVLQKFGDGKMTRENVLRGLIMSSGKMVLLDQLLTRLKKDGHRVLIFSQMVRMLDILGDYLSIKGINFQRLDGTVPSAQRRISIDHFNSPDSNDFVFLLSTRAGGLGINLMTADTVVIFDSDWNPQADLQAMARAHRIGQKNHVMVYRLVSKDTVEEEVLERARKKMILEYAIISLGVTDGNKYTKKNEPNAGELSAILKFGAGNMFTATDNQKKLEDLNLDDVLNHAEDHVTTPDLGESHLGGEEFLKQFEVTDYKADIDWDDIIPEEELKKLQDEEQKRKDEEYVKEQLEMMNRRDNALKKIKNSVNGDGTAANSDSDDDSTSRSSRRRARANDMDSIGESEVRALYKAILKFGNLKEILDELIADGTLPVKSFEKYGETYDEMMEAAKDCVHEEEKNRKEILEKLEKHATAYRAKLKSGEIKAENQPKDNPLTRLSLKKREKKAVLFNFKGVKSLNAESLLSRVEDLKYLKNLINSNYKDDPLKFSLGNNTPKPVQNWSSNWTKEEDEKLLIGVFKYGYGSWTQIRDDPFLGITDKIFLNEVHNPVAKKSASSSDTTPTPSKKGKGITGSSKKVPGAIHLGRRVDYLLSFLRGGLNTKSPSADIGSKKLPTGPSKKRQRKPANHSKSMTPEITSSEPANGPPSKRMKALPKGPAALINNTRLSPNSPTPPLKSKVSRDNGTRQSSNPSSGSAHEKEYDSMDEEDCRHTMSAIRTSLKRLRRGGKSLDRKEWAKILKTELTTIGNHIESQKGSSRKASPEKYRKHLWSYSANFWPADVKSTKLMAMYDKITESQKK

Sequence of Protein translocase subunit SecA (Escherichia coli (strain K12)) (P10408 whole entry): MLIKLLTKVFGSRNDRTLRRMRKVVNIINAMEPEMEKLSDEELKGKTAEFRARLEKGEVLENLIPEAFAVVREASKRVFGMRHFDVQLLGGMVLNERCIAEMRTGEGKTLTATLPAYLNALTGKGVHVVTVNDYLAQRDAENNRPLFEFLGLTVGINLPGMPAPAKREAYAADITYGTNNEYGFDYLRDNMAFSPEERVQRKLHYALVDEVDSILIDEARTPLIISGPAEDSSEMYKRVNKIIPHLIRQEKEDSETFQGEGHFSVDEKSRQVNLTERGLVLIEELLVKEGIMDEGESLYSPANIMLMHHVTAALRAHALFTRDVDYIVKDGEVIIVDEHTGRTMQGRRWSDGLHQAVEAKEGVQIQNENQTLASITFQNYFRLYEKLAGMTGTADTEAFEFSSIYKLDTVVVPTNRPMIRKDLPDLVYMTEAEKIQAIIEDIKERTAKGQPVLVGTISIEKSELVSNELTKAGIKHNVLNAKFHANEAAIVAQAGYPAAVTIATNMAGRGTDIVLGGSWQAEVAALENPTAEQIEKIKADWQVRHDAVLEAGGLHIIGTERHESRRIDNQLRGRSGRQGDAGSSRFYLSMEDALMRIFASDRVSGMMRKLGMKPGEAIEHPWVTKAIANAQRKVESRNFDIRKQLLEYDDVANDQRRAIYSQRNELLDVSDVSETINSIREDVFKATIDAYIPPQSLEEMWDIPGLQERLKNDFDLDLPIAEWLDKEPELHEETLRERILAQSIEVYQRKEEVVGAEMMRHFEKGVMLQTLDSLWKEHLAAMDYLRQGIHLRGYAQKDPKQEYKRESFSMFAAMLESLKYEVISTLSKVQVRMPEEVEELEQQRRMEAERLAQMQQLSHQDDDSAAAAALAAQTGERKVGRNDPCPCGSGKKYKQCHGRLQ
Sequence of Sialic acid-binding Ig-like lectin 9 (Homo sapiens) (Q9Y336 whole entry): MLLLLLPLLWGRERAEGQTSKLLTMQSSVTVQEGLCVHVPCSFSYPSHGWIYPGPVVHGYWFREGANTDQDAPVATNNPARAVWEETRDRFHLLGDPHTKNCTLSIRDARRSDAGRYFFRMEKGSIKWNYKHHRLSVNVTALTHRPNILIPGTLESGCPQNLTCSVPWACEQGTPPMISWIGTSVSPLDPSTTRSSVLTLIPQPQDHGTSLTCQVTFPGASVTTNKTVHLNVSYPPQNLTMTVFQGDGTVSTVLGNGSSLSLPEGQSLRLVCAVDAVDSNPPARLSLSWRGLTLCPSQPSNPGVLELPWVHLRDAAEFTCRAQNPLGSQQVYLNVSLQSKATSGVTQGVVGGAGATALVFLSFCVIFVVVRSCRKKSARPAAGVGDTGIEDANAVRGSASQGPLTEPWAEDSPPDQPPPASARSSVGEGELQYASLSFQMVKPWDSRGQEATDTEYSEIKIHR

Turning to `O=c1ccc2c(n1CCN1CCCC1)CCN(Cc1ccoc1)CC2`, the Percent Effect in experiment [1] was -1.68%; in experiment [2], 8.22%; in experiment [3], -4.13%; in experiment [4], 13.3%; in the experiment on Trypanosoma cruzi, 7.94%; in experiment [5] it was -9.58%. For the same compound, the Percent Effect in experiment [6] was 10.7%; in the experiment filed under Homo sapiens it was 19.6%; in [7], 8.33%; in [8], 13.6%; in experiment [9], -2.06%.
On to `CCc1noc(C(C)N2CCC(C(=O)Nc3cnn(CC)c3)CC2)n1` (stereo not given), for which the Percent Effect in experiment [1] is -1.91%; in experiment [2], 1.27%; in experiment [3], 3.92%; in experiment [4], -3.56%; in the experiment on Trypanosoma cruzi, 1.54%; in experiment [5], 2.37%. For the same compound, the Percent Effect in [6] was 7.72%; in the experiment filed under Homo sapiens, 8.57%; in experiment [7] it was -4.17%; in [8], -10.1%; in experiment [9] it was -28.9%.
For `CCc1nc(C2CCCN2Cc2nnc(Cc3ccccc3)o2)no1` (stereo not given), the Percent Effect in experiment [1] is -3%; in [2], 0%; in [3], 2.23%; in experiment [4], 3.12%; with Trypanosoma cruzi, 8.52%; in [5] it was 1.9%. Further, the Percent Effect is 5.25% in [6]; -2.79% in the experiment listed under Homo sapiens; 1.91% in experiment [7]; 2.35% in experiment [8]; 4.27% in [9].
Regarding `CS(=O)(=O)N1CCC(C(=O)NC(Cc2ccsc2)c2ccccn2)CC1` (stereo not given), the Percent Effect was -4.27% in experiment [1]; 6.76% in experiment [2]; 8.49% in [3]; 4.61% in experiment [4]; 2.17% with Trypanosoma cruzi; 1.16% in [5]. In addition, the Percent Effect in [6] was 4.84%; in the experiment filed under Homo sapiens, 13.2%; in experiment [7] it was 5.38%; in experiment [8], 9.09%; in [9], -8.15%.
Take `CC(C)Oc1ncccc1CNC(=O)N1CCC(C(N)=O)C1` (stereo not given): the Percent Effect was -6.99% in experiment [1]; 5.26% in experiment [2]; -1.63% in [3]; 3.84% in experiment [4]; -4.51% with Trypanosoma cruzi; 2.68% in experiment [5]. Also, the Percent Effect in experiment [6] is 2%; in the experiment listed under Homo sapiens, 23.8%; in [7], 1.47%; in experiment [8] it was 7.32%; in experiment [9], -0.235%.
For the compound `O=C(O)C1(Cc2cc(-c3cccc(F)c3)no2)CCOCC1`, the Percent Effect in [1] was -3.27%; in experiment [2], 6.76%; in experiment [3], 11.7%; in [4], 6.38%; in the experiment on Trypanosoma cruzi, -3.75%; in [5], -3.02%. For the same compound, the Percent Effect was 7.8% in [6]; -7.88% in the experiment listed under Homo sapiens; 2.15% in [7]; 3.9% in experiment [8]; -5.82% in experiment [9].
In the case of `CCN1CCn2c(C)cnc2C12CCN(C(=O)c1ccc(Cl)cc1)CC2`, the Percent Effect in experiment [1] is -4.5%; in experiment [2], 10.7%; in experiment [3], 9.36%; in experiment [4], -7.09%; with Trypanosoma cruzi, -6.95%; in [5] it was -59%. Moreover, the Percent Effect in experiment [6] was 11.1%; in the experiment filed under Homo sapiens it was 4.01%; in [7] it was 2.08%; in [8], 10%; in [9] it was -6.26%.
In the case of `CN1C(=O)CC(C(=O)O)C12CCN(Cc1ccc(Cl)cc1F)CC2` (stereo not given), the Percent Effect is -2.86% in [1]; 10.7% in experiment [2]; -8% in experiment [3]; 3.22% in experiment [4]; -0.487% in the experiment with Trypanosoma cruzi; 2.6% in [5]. Further, the Percent Effect is 10.1% in [6]; 10.2% in the experiment listed under Homo sapiens; 6.01% in experiment [7]; 21% in experiment [8]; -6.2% in [9].
For the compound `COc1ccc(Br)c(C(=O)NCC2CCN(S(=O)(=O)C3CC3)CC2)c1`, the Percent Effect was -4.34% in experiment [1]; 19.2% in [2]; -7.39% in experiment [3]; 14% in experiment [4]; 6.07% in the experiment on Trypanosoma cruzi; -3.18% in [5]. The Percent Effect in [6] is 19.5%; in the experiment listed under Homo sapiens it was 20.3%; in experiment [7], 4.3%; in [8], 17.5%; in experiment [9], -9.38%.
As to `O=C(c1cnc(-c2cccs2)s1)N1CCCC(n2cccn2)C1` (stereo not given), the Percent Effect in [1] was -4.52%; in experiment [2], 13.5%; in experiment [3], 1.78%; in experiment [4] it was 1.67%; in the experiment on Trypanosoma cruzi, -1.6%; in experiment [5] it was -2%. Further, the Percent Effect in [6] was 3.24%; in the experiment listed under Homo sapiens, 13.5%; in experiment [7] it was 5.42%; in experiment [8] it was 11.1%; in experiment [9], -8.6%.
